Experimental data as given in PubChem BioAssay AID1159580 (chemical genetic matrix, 2015).
Values joined by “and” are separate entries in the source; they are usually repeats but may differ in a detail not shown here. Equal entries are not always repeated. Among all 5,500 compounds or so, about 2,000 (36%) were called active. Inconclusive results (about 18%) are left out. No stated cut-off is given here; in the data, active means normalized growth mostly below about 0.91 (no sharp cut-off); inconclusive means no clear call, values can overlap the other calls; inactive means mostly above about 0.92. The list shows a part of the results.

Test: chemical genetic growth profiling, strain panel (AID 1159580);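 further: tested at 20 µM; growth read once vehicle control cultures reached saturation at 30 °C; 1 = growth at the plate median or of vehicle wells; lower values mean less growth of the strain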
Conditions: S. cerevisiae deletion strains, growth OD

Measured: normalized growth

O=C(O)c1ccccc1O
inactive: locus YAL013W, strain DEP1, active compounds read low 1.01 | locus YAL021C, strain ccr4, active compounds read low 0.985 | locus YAL026C, strain drs2, active compounds read low 0.984 | locus YAL030W, strain snc1, active compounds read low 0.992 | locus YBL061C, strain skt5, active compounds read low 0.979 | locus YBR009C, strain hhf1, active compounds read low 0.996 | locus YBR021W, strain FUR4, active compounds read low 0.994 | locus YBR023C, strain chs3, active compounds read low 0.995 | locus YBR171W, strain sec66, active compounds read low 0.996 | locus YBR229C, strain ROT2, active compounds read low 1 | locus YBR231C, strain swc5, active compounds read low 0.975 | locus YBR279W, strain paf1, active compounds read low 0.979 | locus YCL011C, strain gbp2, active compounds read low 0.983 | locus YCL016C, strain dcc1, active compounds read low 1.01 | locus YCL029C, strain bik1, active compounds read low 1.01 | locus YCL069W, strain vba3, active compounds read low 0.994 | locus YCR088W, strain abp1, active compounds read low 0.981 | locus YDL005C, strain med2, active compounds read low 0.973 | locus YDL035C, strain GPR1, active compounds read low 1.01 | locus YDL040C, strain nat1, active compounds read low 0.969 | locus YDL074C, strain BRE1, active compounds read low 1.03 | locus YDL101C, strain DUN1, active compounds read low 1.01 | locus YDL134C, strain PPH21, active compounds read low 1.01 | locus YDL185W, strain tfp1, active compounds read low 0.992 | locus YDL192W, strain arf1, active compounds read low 1.01 | locus YDR001C, strain nth1, active compounds read low 0.955 | locus YDR069C, strain doa4, active compounds read low 0.975 | locus YDR101C, strain arx1, active compounds read low 1.01 | locus YDR137W, strain rgp1, active compounds read low 0.997 | locus YDR159W, strain sac3, active compounds read low 0.976 | locus YDR162C, strain NBP2, active compounds read low 1.01 | locus YDR195W, strain ref2 0.904 | locus YDR297W, strain sur2, active compounds read low 0.984 | locus YDR318W, strain mcm21, active compounds read low 1.03 | locus YDR334W, strain swr1, active compounds read low 0.916 | locus YDR335W, strain msn5, active compounds read low 0.959 | locus YDR388W, active compounds read low 1.01 | locus YDR392W, strain spt3, active compounds read low 1.02 | locus YDR502C, strain sam2, active compounds read low 1.01 | locus YEL003W, strain gim4, active compounds read low 0.973 | locus YEL037C, strain rad23, active compounds read low 0.986 | locus YEL061C, strain CIN8 (second series), active compounds read low 0.959 | locus YEL061C, strain CIN8, active compounds read low 1 | locus YER015W, strain faa2, active compounds read low 0.968 | locus YER016W, strain bim1, active compounds read low 0.978 | locus YER110C, active compounds read low 1.01 | locus YER111C, strain swi4, active compounds read low 0.97 | locus YER155C, strain BEM2 (second series), active compounds read low 0.967 | locus YER155C, strain BEM2, active compounds read low 0.992 | locus YER167W, strain BCK2, active compounds read low 1 | locus YFR010W, strain ubp6, active compounds read low 0.978 | locus YGL078C, strain dbp3, active compounds read low 0.998 | locus YGL086W, strain mad1, active compounds read low 1 | locus YGL167C, strain pmr1, active compounds read low 0.968 | locus YGL173C, strain kem1, active compounds read low 0.995 | locus YGL227W, strain vid30, active compounds read low 0.971 | locus YGL240W, strain doc1, active compounds read low 0.983 | locus YGL248W, strain PDE1, active compounds read low 1 | locus YGL253W, strain hxk2, active compounds read low 0.973 | locus YGR078C, strain PAC10, active compounds read low 1 | locus YGR135W, strain pre9, active compounds read low 1.03 | locus YGR252W, strain gcn5, active compounds read low 1.01 | locus YHR013C, strain ard1, active compounds read low 1.01 | locus YHR027C, strain rpn1, active compounds read low 0.984 | locus YHR030C, strain SLT2, active compounds read low 1.01 | locus YHR079C, strain IRE1 (second series), active compounds read low 1.02 | locus YHR079C, strain IRE1, active compounds read low 1.06 | locus YHR094C, strain hxt1, active compounds read low 0.997 | locus YHR129C, strain ARP1, active compounds read low 0.998 | locus YHR142W, strain chs7, active compounds read low 0.997 | locus YHR200W, strain rpn10, active compounds read low 1.01 | locus YIL066C, strain RNR3, active compounds read low 1 | locus YIL073C, strain SPO22, active compounds read low 1.05 | locus YIL125W, strain kgd1, active compounds read low 0.994 | locus YIR030C, strain dcg1, active compounds read low 1 | locus YJL092W, strain hpr5, active compounds read low 0.996 | locus YJL095W, strain BCK1 (second series), active compounds read low 0.978 | locus YJL095W, strain BCK1, active compounds read low 1.01 and 0.995 | locus YJL115W, strain asf1, active compounds read low 0.951 | locus YJL129C, strain trk1, active compounds read low 0.956 | locus YJL134W, strain LCB3, active compounds read low 1 | locus YJL154C, strain vps35, active compounds read low 0.961 | locus YJL164C, strain tpk1, active compounds read low 0.993 | locus YJL166W, strain qcr8, active compounds read low 0.994 | locus YJL168C, strain set2, active compounds read low 1.01 | locus YJL187C, strain SWE1 (second series), active compounds read low 1 | locus YJR043C, strain POL32, active compounds read low 0.979
